From PubChem BioAssay (EPA / NIEHS)
Several values for one entry are separate records, joined by “and”; a condition that tells them apart may be missing. Equal entries are not always repeated. Results filed as inconclusive are left out. A structure can be active in one record and inactive in another. Activity calls are given as the source filed them. Rule for the calls, unless noted: active = hit-call score of the fitted dose curve at least 0.9, where 1 is the maximum; inactive = score below 0.9.

Key:
[1] = molecular target: Nuclear respiratory factor 1 (Homo sapiens) (UniProt Q16656); experiment: ATG_NRF1_CIS: Attagene CIS-FACTORIAL HepG2 Assay for human Nuclear Respiratory Factor 1 (NRF1) Orphan Gene (AID 2282987); details: HepG2 NRF1 cis-element reporter, Attagene multiplex; actives raise or lower the signal
Chain of Nuclear respiratory factor 1 (Homo sapiens) (Q16656 whole entry, looked up, the tested form may be a part): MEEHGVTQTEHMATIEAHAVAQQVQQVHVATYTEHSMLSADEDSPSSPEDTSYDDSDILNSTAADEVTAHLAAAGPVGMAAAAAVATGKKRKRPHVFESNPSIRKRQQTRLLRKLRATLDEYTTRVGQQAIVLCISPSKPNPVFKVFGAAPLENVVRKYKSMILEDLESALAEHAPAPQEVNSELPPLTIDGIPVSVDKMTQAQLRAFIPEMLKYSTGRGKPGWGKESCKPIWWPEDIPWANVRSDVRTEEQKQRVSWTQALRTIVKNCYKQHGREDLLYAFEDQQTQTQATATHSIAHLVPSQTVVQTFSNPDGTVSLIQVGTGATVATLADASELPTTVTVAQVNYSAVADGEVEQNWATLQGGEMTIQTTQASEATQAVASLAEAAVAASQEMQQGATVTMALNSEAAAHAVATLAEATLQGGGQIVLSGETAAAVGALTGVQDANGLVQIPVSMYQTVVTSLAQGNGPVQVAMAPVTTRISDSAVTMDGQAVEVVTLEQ
In short: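 Fluorescence intensity of labelled reporter cDNA fragments, resolved by capillary electrophoresis, served as readout for NRF1 cis-element activity. Transiently transfected HepG2 cells were dosed for 24 hours; activity in either direction was fitted against DMSO negative control.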

[2] = ATG_NFI_CIS: Attagene CIS-FACTORIAL HepG2 Assay for human Nuclear Factor I (NFI) (AID 2282989); details: HepG2 cis-regulatory reporter, NFI response element transcription; actives raise or lower the signal
In short: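 Reporter transcription driven by endogenous transcription factors in HepG2 cells; 24 h treatment. Quantitation by labelled RT-PCR fragments on capillary electrophoresis, gain- or loss-of-signal relative to DMSO.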

[3] = molecular target: Myc proto-oncogene protein (Homo sapiens) (UniProt P01106); experiment: ATG_Myc_CIS: Attagene CIS-FACTORIAL HepG2 Assay for human Myelocytomatosis (Myc) Proto-Oncogene Transcription Factor (AID 2282990); details: HepG2, Attagene cis-reporter transcription factor activity; actives raise or lower the signal
Chain of Myc proto-oncogene protein (Homo sapiens) (P01106 whole entry, looked up): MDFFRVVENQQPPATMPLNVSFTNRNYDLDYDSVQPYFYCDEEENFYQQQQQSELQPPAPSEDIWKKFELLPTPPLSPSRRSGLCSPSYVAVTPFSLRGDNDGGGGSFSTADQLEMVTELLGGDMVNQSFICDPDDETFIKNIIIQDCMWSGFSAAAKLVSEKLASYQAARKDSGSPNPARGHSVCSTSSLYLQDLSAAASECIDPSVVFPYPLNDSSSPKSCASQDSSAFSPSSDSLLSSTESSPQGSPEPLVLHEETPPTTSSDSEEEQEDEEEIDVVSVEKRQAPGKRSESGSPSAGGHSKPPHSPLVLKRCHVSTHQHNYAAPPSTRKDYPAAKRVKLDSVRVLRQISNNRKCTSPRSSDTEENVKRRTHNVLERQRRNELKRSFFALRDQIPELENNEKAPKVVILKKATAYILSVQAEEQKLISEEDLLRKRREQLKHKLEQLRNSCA
In short: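 Transiently transfected HepG2 cells bearing cis-promoter reporter units for endogenous transcription factors; 24 h exposure. Reporter mRNA measured by RT-PCR, 6-FAM primer extension, HpaI cut and capillary electrophoresis; bidirectional fit relative to DMSO.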

[4] = ATG_NF_kB_CIS: Attagene CIS-FACTORIAL HepG2 Assay for human Nuclear Factor Kappa B (NF-kB) (AID 2282991); details: HepG2 Attagene cis-factorial NF-kB reporter mRNA; actives raise or lower the signal
In short: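 Endogenous transcription factor activity in HepG2 was captured via cis-regulated reporter constructs; after 24 h dosing, reporter mRNA was reverse-transcribed, amplified, fluorescently labelled and sized by capillary electrophoresis, with activity fitted bidirectionally relative to DMSO.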

[5] = ATG_NRF2_ARE_CIS: Attagene CIS-FACTORIAL HepG2 Assay for human Nuclear Factor Erythroid 2 Related Factor 2 (NFR2) response to Antioxidant Response Elements (ARE) (AID 2282992); details: HepG2 Attagene ARE/NRF2 reporter, transcription factor activity; actives raise or lower the signal;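 for AC50: reporter mRNA level measured by RT-PCR and capillary electrophoresis fluorescence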
In short: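 Readout: reporter mRNA quantified by RT-PCR plus FAM-labelled primer extension, HpaI digestion and capillary electrophoresis, 24 h after dosing transfected HepG2 cells. Gain or loss of signal is fitted bidirectionally against DMSO baseline.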

[6] = ATG_Oct_MLP_CIS: Attagene CIS-FACTORIAL HepG2 Assay for human Octamer-Binding Transcription Factor (Oct) (AID 2282993); details: HepG2 Attagene cis-factorial Oct reporter, mRNA; actives raise or lower the signal
In short: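 Transfected HepG2 cells, 24 h treatment. Reporter mRNA quantified by RT-PCR–capillary electrophoresis; bidirectional fitting against DMSO.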

[7] = molecular target: Peroxisome proliferator-activated receptor gamma (Homo sapiens) (UniProt P37231); experiment: ATG_PPARg_TRANS: Attagene TRANS-FACTORIAL HepG2 Assay for human Peroxisome Proliferator-activated Receptor-gamma (PPARg) (AID 2283007; active = hit-call score of the fitted dose curve at least 0.9, where 1 is the maximum)
Chain of Peroxisome proliferator-activated receptor gamma (Homo sapiens) (P37231 whole entry, looked up, the tested form may be a part): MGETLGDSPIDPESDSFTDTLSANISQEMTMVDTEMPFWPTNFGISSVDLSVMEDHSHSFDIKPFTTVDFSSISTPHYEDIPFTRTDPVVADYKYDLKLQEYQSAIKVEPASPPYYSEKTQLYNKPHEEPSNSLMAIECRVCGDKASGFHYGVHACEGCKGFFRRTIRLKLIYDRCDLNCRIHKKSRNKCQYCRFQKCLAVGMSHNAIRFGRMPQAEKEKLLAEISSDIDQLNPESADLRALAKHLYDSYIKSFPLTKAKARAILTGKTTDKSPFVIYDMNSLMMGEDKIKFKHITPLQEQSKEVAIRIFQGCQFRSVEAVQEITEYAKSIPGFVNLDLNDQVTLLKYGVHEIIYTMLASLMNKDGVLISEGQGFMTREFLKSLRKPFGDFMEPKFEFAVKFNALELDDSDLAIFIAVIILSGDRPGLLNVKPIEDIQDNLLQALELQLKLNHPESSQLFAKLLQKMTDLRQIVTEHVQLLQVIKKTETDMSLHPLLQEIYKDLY
In short: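 A TRANS-format multiplexed reporter assay measures activity of an exogenous chimeric NR-Gal4 protein in HepG2 cells. After 24 h of chemical exposure, reporter transcripts are amplified, fluorescently labelled and sized by capillary electrophoresis, with gain of signal scored against DMSO.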

[8] = molecular target: Nuclear receptor subfamily 1 group I member 2 (Homo sapiens) (UniProt O75469); experiment: ATG_PXR_TRANS: Attagene TRANS-FACTORIAL HepG2 Assay for human Pregnane X Receptor (PXR) (AID 2283008; active = hit-call score of the fitted dose curve at least 0.9, where 1 is the maximum)
Chain of Nuclear receptor subfamily 1 group I member 2 (Homo sapiens) (O75469 whole entry, looked up, the tested form may be a part): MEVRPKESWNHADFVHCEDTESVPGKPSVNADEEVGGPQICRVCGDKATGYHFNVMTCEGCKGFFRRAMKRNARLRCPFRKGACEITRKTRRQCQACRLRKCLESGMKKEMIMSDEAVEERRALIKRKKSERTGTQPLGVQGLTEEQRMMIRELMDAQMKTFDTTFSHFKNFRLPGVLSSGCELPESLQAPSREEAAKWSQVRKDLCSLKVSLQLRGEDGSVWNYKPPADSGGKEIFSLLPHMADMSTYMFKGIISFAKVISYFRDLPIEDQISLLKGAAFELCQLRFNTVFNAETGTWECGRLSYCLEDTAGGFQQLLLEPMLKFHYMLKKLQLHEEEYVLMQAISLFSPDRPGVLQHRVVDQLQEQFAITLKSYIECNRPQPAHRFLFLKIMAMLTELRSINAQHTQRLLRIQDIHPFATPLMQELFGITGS
In short: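 Trans-factorial format: exogenous NR-Gal4 fusion activity, not endogenous factor, in transfected human HepG2 liver cells. After 24 h dosing, RNA isolated, reverse-transcribed, amplified and resolved by capillary electrophoresis; induction scored versus DMSO.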

[9] = molecular target: human Peroxisome Proliferator-activated Receptor alpha (PPARa), PPARA (gene 5465) (UniProt Q07869); experiment: ATG_PPARa_TRANS: Attagene TRANS-FACTORIAL HepG2 Assay for human Peroxisome Proliferator-activated Receptor alpha (PPARa) (AID 2283001; active = hit-call score of the fitted dose curve at least 0.9, where 1 is the maximum;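 for AC50: potency for gain of reporter signal over DMSO so agonist or activator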)
Chain of human Peroxisome Proliferator-activated Receptor alpha (PPARa), PPARA (gene 5465) (Q07869 whole entry, looked up): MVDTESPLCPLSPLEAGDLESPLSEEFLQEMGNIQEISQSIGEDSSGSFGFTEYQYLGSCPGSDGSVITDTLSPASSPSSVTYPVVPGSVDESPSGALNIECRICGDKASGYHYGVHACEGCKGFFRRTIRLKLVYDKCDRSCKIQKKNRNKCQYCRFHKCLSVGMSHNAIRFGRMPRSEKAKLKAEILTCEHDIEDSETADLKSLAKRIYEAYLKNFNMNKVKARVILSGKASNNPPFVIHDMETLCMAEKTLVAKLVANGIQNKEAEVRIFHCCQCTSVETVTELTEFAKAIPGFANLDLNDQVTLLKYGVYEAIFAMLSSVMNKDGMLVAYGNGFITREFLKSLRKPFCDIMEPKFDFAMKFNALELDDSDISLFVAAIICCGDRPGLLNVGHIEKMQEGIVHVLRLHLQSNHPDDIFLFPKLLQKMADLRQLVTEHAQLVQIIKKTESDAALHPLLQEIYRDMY
In short: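 HepG2, transient MRTU transfection, 24 h treatment. RT-PCR → FAM labelling → capillary electrophoresis. Fit vs DMSO, positive direction.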

[10] = molecular target: Cellular tumor antigen p53 (Homo sapiens) (UniProt P04637); experiment: ATG_p53_CIS: Attagene CIS-FACTORIAL HepG2 Assay for human p53 Transcription Factor (AID 2282994); details: HepG2 p53 cis-element reporter, Attagene mRNA; actives raise or lower the signal
Chain of Cellular tumor antigen p53 (Homo sapiens) (P04637 whole entry, looked up): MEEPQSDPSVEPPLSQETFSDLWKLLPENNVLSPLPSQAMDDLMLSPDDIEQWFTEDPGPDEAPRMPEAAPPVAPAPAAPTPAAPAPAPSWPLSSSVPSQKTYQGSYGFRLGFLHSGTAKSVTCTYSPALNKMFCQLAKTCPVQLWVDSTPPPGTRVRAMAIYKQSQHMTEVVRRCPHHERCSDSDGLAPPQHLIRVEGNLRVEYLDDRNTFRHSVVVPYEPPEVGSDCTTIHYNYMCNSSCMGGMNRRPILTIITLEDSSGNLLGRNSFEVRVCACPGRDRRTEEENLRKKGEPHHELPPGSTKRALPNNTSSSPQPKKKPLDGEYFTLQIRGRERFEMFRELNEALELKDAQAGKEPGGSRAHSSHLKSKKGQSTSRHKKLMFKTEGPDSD
In short: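 Read-out: reporter mRNA by RT-PCR plus capillary electrophoresis with fluorescence detection. Human HepG2 liver cells carried transfected multi-reporter cis-element constructs, dosed 24 h. Gain or loss of signal fitted bidirectionally against DMSO control.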

[11] = BSK_3C_uPAR: BioMAP Diversity Plus: 3C Assay for Urokinase-type plasminogen activator receptor (uPAR) Biomarker Activity (AID 2282998); details: BioMAP 3C HUVEC, uPAR biomarker ELISA; actives raise or lower the signal
In short: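 Readout: ELISA for surface uPAR. System: human umbilical vein endothelial primary cells, 24 h after chemical exposure. Analysis: bidirectional fit, DMSO baseline.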

[12] = BSK_4H_Eotaxin3: BioMAP Diversity Plus: 4H Assay for Eotaxin 3 Biomarker Activity (AID 2283000); details: primary human endothelial cells (HUVEC); actives raise or lower the signal
In short: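 Eotaxin-3 (CCL26) levels were measured by ELISA in HUVEC primary cultures 24 h post-dosing. Gain or loss of signal was fitted in both directions, with DMSO serving as baseline and negative control.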

[13] = molecular target: human Peroxisome Proliferator-activated Receptor delta (PPARd), PPARD (gene 5467) (UniProt Q03181); experiment: ATG_PPARd_TRANS: Attagene TRANS-FACTORIAL HepG2 Assay for human Peroxisome Proliferator-activated Receptor delta (PPARd) (AID 2283002; active = hit-call score of the fitted dose curve at least 0.9, where 1 is the maximum)
Chain of human Peroxisome Proliferator-activated Receptor delta (PPARd), PPARD (gene 5467) (Q03181 whole entry, looked up, the tested form may be a part): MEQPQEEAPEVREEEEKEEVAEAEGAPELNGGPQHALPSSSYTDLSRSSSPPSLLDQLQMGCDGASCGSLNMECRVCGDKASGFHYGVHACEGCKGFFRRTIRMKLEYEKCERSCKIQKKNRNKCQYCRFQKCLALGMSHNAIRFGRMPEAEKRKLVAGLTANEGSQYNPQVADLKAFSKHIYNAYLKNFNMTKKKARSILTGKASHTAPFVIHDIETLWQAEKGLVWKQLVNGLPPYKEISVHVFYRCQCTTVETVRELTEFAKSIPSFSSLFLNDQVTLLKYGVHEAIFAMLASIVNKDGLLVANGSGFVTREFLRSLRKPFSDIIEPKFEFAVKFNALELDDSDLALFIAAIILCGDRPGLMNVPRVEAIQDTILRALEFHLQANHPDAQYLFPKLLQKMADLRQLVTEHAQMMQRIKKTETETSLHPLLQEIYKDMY
In short: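 HepG2 cells transiently transfected with GAL4-UAS multiplexed reporter units driven by exogenous chimeric NR-GAL4 proteins; 24 h compound exposure. Reporter mRNA measured by RT-PCR, 6-FAM primer extension, HpaI digestion and capillary electrophoresis; gain of signal fitted relative to DMSO.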

[14] = read-out: Intercellular Adhesion Molecule 1 (ICAM1), ICAM1 (gene 3383); experiment: BSK_3C_ICAM1: BioMAP Diversity Plus: 3C Assay for Intercellular Adhesion Molecule 1 (ICAM1) Biomarker Activity (AID 2283003); details: primary human endothelial cells (HUVEC); actives raise or lower the signal
In short: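 ELISA readout of ICAM1 in human umbilical vein endothelial cells in the 3C system, taken 24 h post-dose. Gain or loss of signal versus DMSO was fitted in both directions, with SRB total-protein staining run in parallel.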

[15] = molecular target: human Retinoic Acid Receptor beta (RARb), RARB (gene 5915) (UniProt P10826); experiment: ATG_RARb_TRANS: Attagene TRANS-FACTORIAL HepG2 Assay for human Retinoic Acid Receptor beta (AID 2283004; active = hit-call score of the fitted dose curve at least 0.9, where 1 is the maximum)
Chain of human Retinoic Acid Receptor beta (RARb), RARB (gene 5915) (P10826 whole entry, looked up, the tested form may be a part): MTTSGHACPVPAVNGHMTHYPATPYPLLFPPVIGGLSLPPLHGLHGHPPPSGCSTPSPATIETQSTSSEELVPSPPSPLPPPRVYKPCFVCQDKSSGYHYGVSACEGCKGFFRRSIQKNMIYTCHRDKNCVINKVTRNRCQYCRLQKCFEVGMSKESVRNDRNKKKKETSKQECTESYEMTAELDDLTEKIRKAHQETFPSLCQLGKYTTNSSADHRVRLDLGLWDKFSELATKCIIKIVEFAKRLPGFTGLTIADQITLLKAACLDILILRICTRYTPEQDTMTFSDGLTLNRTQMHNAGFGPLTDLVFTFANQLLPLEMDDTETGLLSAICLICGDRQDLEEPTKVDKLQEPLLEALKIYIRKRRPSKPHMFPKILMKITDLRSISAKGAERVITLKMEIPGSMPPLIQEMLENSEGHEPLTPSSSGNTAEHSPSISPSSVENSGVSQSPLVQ
In short: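 HepG2 cells were transiently transfected with GAL4-UAS reporter units that report activity of exogenous chimeric NR-Gal4 proteins, then exposed to compound for 24 h. Reporter mRNA was quantified by RT-PCR with capillary electrophoresis fluorescence, as gain of signal over DMSO.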

[16] = molecular target: Retinoic acid receptor alpha (Homo sapiens) (UniProt P10276); experiment: ATG_RARa_TRANS: Attagene TRANS-FACTORIAL HepG2 Assay for human Retinoic Acid Receptor alpha (RARa) (AID 2283005; active = hit-call score of the fitted dose curve at least 0.9, where 1 is the maximum)
Chain of Retinoic acid receptor alpha (Homo sapiens) (P10276 whole entry, looked up, the tested form may be a part): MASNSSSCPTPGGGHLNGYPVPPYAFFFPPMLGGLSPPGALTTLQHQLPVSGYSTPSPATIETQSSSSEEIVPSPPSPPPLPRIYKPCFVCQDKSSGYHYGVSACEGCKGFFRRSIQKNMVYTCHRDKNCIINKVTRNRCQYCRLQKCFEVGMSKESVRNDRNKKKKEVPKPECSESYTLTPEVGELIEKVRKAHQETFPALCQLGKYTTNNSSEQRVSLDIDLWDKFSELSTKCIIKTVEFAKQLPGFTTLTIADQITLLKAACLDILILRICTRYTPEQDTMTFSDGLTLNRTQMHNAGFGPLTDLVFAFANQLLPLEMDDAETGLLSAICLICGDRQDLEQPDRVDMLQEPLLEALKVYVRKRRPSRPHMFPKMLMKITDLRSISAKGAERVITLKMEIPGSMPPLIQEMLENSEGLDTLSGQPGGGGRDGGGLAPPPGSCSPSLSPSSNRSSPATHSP
In short: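 HepG2 transiently transfected with multiplex GAL4-UAS reporter units including a human RARa–GAL4 chimera; 24 h compound exposure. Reporter mRNA quantified by RT-PCR, 6-FAM labeling and capillary electrophoresis; gain of signal versus DMSO.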

[17] = BSK_3C_Proliferation: Cell Proliferation Assessment in the BioMAP Diversity Plus: 3C Assay (AID 2283006); details: primary human endothelial cells (HUVEC);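 for AC50: potency may reflect either rise or fall in cell number versus DMSO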
In short: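 Proliferation as total protein: sulforhodamine B (0.1%) stain of TCA-fixed subconfluent human umbilical vein endothelial cells, absorbance 560 nm, 48 h after dosing. Activity fitted in both directions against DMSO baseline.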

[18] = molecular target: human Retinoic Acid Receptor gamma (RARg), RARG (gene 5916) (UniProt P13631); experiment: ATG_RARg_TRANS: Attagene TRANS-FACTORIAL HepG2 Assay for human Retinoic Acid Receptor gamma (RARg) (AID 2283009; active = hit-call score of the fitted dose curve at least 0.9, where 1 is the maximum)
Chain of human Retinoic Acid Receptor gamma (RARg), RARG (gene 5916) (P13631 whole entry, looked up, the tested form may be a part): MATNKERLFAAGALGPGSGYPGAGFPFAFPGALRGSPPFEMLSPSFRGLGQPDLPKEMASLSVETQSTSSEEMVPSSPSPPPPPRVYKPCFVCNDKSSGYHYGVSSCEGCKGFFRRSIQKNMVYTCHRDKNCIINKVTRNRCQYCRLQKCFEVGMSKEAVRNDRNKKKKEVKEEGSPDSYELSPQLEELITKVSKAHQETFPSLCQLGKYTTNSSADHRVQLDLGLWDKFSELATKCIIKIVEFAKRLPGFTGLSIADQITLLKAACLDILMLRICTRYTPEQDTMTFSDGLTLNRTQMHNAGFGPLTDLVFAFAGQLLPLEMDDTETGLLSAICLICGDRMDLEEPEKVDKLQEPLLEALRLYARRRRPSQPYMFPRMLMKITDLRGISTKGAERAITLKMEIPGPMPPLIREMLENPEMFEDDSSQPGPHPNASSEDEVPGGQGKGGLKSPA
In short: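 Transactivation of exogenous RARg-Gal4 fusion measured as reporter transcript induction after 24 h in transfected HepG2 cells. RNA reverse-transcribed, amplified, fluorescently labeled and resolved by capillary electrophoresis; increase relative to DMSO.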

[19] = BSK_3C_TissueFactor: BioMAP Diversity Plus: 3C Assay for Tissue Factor Biomarker Activity (AID 2282997); details: BioMAP 3C HUVEC, tissue factor biomarker readout; actives raise or lower the signal
In short: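 Tissue Factor measured by ELISA, 24 h after treatment of primary HUVEC in the BioMAP 3C setting.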

[20] = BSK_3C_VCAM1: BioMAP Diversity Plus: 3C Assay for Vascular cell adhesion molecule 1 (VCAM1) Biomarker Activity (AID 2282999); details: BioMAP 3C HUVEC, VCAM1 ELISA, cytokine-stimulated; actives raise or lower the signal
In short: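 HUVEC primary cells, 24 h compound exposure; VCAM-1 by ELISA; gain/loss of signal fitted bidirectionally vs DMSO baseline.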

Measured: AC50

CCCCOc1ccc(N)cc1
inactive: [1] | [2] | [3] | [4] | [5] | [6] | [7] | [8]

CC/C=C\CCOC(C)=O
inactive: [1] | [2] | [3] | [4] | [5] | [6] | [9] | [8]

Nc1ccc(Oc2cccc(Oc3ccc(N)cc3)c2)cc1
active: [1] 76.4 µM | [2] 166 µM | [5] 26.5 µM | [6] 24.9 µM | [7] 5.29 µM | [8] 22.1 µM
inactive: [3] | [4] | [9]

O=C(O)C(F)(F)C(F)(F)C(F)(F)C(F)(F)C(F)(F)C(F)(F)C(F)(F)C(F)(F)C(F)(F)C(F)(F)C(F)(F)C(F)(F)F
inactive: [1] | [2] | [3] | [4] | [5] | [11] | [12] | [9] | [13] | [14] | [15] | [16] | [7] | [8] | [18]
active: [10] 143 µM | [12] 9.18 µM | [17] 20.6 µM and 6.79 µM

Oc1ccc(Nc2ccccc2)cc1
active: [5] 43.9 µM | [12] 0.547 µM | [17] 14.6 µM | [7] 23.4 µM | [8] 20.5 µM
not listed: [10] | [15] | [16] | [18] | [19] | [20]
inactive: all other assays above

FC(F)(F)C(F)(F)CNCC(F)(F)C(F)(F)F
not listed: [10] | [15] | [16] | [17]
inactive: all other assays above

O=C(O)C(F)(F)C(F)(F)C(F)(F)C(F)(F)C(F)(F)C(F)(F)C(F)(F)C(F)(F)C(F)(F)C(F)(F)C(F)(F)C(F)(F)C(F)(F)F
inactive: [1] | [2] | [3] | [6] | [19] | [11] | [20] | [12] | [13] | [14] | [15] | [16] | [7] | [8] | [18]
active: [4] 26.2 µM | [5] 26.1 µM | [12] 1.32 µM

CCCCOCCOCCOC(=O)CCCCC(=O)OCCOCCOCCCC
active: [9] 37.7 µM
not listed: [10] | [15] | [17] | [20]
inactive: all other assays above

Cc1ccc(S(=O)(=O)OCC(F)(F)C(F)(F)C(F)(F)C(F)(F)C(F)(F)C(F)F)cc1
active: [8] 2.98 µM
not listed: [9] | [10] | [16] | [17] | [19] | [20]
inactive: all other assays above

CCCCCCS
not listed: [10] | [11] | [12] | [14] | [15] | [17] | [19] | [20]
inactive: all other assays above

FC(F)(F)C(F)(F)C(F)(F)C(F)(F)C(F)(F)C(F)(F)CC1CO1 (centres undefined)
not listed: [10] | [13] | [19] | [20]
inactive: all other assays above
